The target of this test is 15-hydroxyprostaglandin dehydrogenase [NAD(+)] (Homo sapiens) (UniProt P15428). Kind of test: Thermal Shift Assay for Inhibitors of HPGD (15-Hydroxyprostaglandin Dehydrogenase). As to conditions: Recombinant HPGD thermal shift, SYPRO orange DSF, at 250 µM, stronger effect = higher value. The protocol: Assay Overview: Human 15-Hydroxyprostaglandin dehydrogenase (HPGD) catalyzes the inactivation of prostaglandin E2, and plays a major role in cancer biology by antagonizing the oncogenic potential of cyclooxygenase type 2 (COX2). Studies to assess the stability of human 15-PGDH in presence of compounds was performed as described (Niesen et al., 2007) with variations. References 1. Myung SJ, Rerko RM, Yan M, Platzer P, Guda K, Dotson A, Lawrence E, Dannenberg AJ, Lovgren AK, Luo G, Pretlow TP, Newman RA, Willis J, Dawson D, Markowitz SD. 15-Hydroxyprostaglandin dehydrogenase is an in vivo suppressor of colon tumorigenesis. Proc Natl Acad Sci U S A. 2006 Aug 8;103(32):12098-102. 2. Yan M, Rerko RM, Platzer P, Dawson D, Willis J, Tong M, Lawrence E, Lutterbaugh J, Lu S, Willson JK, Luo G, Hensold J, Tai HH, Wilson K, Markowitz SD. 15-Hydroxyprostaglandin dehydrogenase, a COX-2 oncogene antagonist, is a TGF-beta-induced suppressor of human gastrointestinal cancers. Proc Natl Acad Sci U S A. 2004 Dec 14;101(50):17468-73. 3. […]
Sequence of 15-hydroxyprostaglandin dehydrogenase [NAD(+)] (Homo sapiens) (P15428 whole entry, looked up): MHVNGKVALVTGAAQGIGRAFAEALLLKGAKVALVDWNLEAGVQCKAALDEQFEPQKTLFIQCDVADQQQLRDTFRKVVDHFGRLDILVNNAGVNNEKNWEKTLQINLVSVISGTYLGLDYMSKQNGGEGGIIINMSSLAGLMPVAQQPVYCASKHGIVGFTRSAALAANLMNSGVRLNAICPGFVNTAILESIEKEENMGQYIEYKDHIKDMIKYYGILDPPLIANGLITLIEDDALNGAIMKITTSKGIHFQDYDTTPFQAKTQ
HPGD was diluted to a final assay concentration of 1 uM in 100 mM Tris buffer, pH 8.0, containing 0.01% Tween-20 and 1:1000 SYPRO orange dye. […] Heat denaturation curves were recorded using a RT-PCR instrument (Mx3005p, Agilent) applying a temperature gradient of 2 degree C/min. […]

Thermal shift (delta Tm) data for 1 compound are collected here from PubChem BioAssay AID2427 (National Center for Advancing Translational Sciences (NCATS), 2010).

Each structure is given as a SMILES string. The source made the active and inactive calls.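 How the source made its calls: active means melting temperature shift above 3 C; inconclusive means shift above 1 C but not above 3 C; inactive means the rest.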

On to `O=P1(Nc2ccc(F)cc2)COc2ccccc2OC1`, for which the thermal shift (delta Tm) is 0.5 C (inactive). The thermal shift (delta Tm) (measured here: delta Tm with NADH cofactor) was 3.3 C.
